Assay [1] has as its system Proto-oncogene tyrosine-protein kinase receptor Ret (Homo sapiens), P07949 [Y791F]. Particulars: at 1 µM.
The target of assay [2] is Macrophage-stimulating protein receptor (Homo sapiens) (UniProt Q04912). Particulars: at 0.1 µM.
The target is the same in assay [3]. The note with it: at 1 µM.
In assay [4] the target is Proto-oncogene tyrosine-protein kinase ROS (Homo sapiens) (UniProt P08922). The note with it: at 0.1 µM.
Assay [5] shares this target. The note with it: at 1 µM.
Assay [6] concerns the target Proto-oncogene tyrosine-protein kinase Src (Homo sapiens) (UniProt P12931). The note with it: at 0.1 µM.
For assay [7] the target is unchanged. The note with it: at 1 µM.
For assay [8], the target named is Tyrosine-protein kinase Srms (Homo sapiens) (UniProt Q9H3Y6). The note with it: at 0.1 µM.
The target is the same in assay [9]. Particulars: at 1 µM.
Assay [10] concerns the target Tyrosine-protein kinase SYK (Homo sapiens) (UniProt P43405). Particulars: at 0.1 µM.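 Further: reported percentages are mean inhibition values for SYK.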

The values below come from ChEMBL document CHEMBL1961873, “Compounds: GSK PKIS; Assays: Nanosyn kinase panel” (2012).

SMILES strings stand for the structures.

Chain of Tyrosine-protein kinase Srms (Homo sapiens) (Q9H3Y6 whole entry): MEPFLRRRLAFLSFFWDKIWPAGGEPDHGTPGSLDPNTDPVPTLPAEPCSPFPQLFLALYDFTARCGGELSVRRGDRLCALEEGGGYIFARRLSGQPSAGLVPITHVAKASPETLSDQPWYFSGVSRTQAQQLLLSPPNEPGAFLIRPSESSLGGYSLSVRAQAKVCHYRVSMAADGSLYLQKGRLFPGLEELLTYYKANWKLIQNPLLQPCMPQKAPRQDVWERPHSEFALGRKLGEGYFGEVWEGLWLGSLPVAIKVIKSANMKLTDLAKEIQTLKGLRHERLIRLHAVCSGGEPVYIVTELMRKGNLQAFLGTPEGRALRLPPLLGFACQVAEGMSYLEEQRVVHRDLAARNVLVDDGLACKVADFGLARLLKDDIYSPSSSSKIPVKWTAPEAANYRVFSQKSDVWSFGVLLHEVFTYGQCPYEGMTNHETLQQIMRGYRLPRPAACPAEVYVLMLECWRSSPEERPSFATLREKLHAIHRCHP
Chain of Proto-oncogene tyrosine-protein kinase Src (Homo sapiens) (P12931 2-536 limits assumed): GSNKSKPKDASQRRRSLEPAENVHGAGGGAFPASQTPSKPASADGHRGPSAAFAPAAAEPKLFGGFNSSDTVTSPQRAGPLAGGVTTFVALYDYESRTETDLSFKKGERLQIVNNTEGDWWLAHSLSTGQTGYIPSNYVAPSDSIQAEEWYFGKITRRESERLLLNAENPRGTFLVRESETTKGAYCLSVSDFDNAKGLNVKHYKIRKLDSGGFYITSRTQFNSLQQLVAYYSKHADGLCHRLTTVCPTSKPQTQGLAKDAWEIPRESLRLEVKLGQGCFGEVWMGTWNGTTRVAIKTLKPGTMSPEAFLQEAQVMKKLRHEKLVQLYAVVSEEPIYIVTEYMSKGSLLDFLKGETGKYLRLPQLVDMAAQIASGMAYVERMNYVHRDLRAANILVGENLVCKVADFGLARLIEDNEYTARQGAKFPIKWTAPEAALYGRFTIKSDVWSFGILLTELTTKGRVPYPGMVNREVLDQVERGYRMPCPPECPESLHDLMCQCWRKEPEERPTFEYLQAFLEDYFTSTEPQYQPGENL
Chain of Proto-oncogene tyrosine-protein kinase receptor Ret (Homo sapiens), P07949 [Y791F] (P07949 whole entry Y791F): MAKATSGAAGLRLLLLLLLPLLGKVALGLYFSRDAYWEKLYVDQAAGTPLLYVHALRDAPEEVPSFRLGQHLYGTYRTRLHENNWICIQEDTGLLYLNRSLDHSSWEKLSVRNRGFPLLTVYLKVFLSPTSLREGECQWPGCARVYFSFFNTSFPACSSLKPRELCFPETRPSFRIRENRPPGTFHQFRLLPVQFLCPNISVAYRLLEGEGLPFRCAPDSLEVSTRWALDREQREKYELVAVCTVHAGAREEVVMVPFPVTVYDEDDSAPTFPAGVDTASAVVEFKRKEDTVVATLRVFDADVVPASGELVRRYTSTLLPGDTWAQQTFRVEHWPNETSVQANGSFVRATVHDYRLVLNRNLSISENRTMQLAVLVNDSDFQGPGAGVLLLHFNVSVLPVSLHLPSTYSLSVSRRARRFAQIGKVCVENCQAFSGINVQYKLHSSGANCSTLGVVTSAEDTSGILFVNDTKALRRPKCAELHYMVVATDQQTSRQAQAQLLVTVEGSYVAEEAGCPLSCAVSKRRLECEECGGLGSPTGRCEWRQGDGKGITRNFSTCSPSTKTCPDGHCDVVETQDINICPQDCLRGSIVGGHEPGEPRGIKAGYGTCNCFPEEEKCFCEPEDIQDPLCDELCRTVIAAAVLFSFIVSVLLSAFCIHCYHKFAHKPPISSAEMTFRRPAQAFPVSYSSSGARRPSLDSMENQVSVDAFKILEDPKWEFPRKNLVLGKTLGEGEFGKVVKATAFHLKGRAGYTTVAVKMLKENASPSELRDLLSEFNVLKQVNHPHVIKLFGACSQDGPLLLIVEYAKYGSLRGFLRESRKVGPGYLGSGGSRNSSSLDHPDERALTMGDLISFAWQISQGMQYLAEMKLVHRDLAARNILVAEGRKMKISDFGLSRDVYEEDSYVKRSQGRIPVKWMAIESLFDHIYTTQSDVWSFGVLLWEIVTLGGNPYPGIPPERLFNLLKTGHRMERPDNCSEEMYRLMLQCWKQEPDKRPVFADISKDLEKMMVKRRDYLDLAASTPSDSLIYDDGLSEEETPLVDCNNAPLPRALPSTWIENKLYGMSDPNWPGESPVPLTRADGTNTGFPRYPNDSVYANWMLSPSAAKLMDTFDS
Chain of Proto-oncogene tyrosine-protein kinase ROS (Homo sapiens) (P08922 whole entry): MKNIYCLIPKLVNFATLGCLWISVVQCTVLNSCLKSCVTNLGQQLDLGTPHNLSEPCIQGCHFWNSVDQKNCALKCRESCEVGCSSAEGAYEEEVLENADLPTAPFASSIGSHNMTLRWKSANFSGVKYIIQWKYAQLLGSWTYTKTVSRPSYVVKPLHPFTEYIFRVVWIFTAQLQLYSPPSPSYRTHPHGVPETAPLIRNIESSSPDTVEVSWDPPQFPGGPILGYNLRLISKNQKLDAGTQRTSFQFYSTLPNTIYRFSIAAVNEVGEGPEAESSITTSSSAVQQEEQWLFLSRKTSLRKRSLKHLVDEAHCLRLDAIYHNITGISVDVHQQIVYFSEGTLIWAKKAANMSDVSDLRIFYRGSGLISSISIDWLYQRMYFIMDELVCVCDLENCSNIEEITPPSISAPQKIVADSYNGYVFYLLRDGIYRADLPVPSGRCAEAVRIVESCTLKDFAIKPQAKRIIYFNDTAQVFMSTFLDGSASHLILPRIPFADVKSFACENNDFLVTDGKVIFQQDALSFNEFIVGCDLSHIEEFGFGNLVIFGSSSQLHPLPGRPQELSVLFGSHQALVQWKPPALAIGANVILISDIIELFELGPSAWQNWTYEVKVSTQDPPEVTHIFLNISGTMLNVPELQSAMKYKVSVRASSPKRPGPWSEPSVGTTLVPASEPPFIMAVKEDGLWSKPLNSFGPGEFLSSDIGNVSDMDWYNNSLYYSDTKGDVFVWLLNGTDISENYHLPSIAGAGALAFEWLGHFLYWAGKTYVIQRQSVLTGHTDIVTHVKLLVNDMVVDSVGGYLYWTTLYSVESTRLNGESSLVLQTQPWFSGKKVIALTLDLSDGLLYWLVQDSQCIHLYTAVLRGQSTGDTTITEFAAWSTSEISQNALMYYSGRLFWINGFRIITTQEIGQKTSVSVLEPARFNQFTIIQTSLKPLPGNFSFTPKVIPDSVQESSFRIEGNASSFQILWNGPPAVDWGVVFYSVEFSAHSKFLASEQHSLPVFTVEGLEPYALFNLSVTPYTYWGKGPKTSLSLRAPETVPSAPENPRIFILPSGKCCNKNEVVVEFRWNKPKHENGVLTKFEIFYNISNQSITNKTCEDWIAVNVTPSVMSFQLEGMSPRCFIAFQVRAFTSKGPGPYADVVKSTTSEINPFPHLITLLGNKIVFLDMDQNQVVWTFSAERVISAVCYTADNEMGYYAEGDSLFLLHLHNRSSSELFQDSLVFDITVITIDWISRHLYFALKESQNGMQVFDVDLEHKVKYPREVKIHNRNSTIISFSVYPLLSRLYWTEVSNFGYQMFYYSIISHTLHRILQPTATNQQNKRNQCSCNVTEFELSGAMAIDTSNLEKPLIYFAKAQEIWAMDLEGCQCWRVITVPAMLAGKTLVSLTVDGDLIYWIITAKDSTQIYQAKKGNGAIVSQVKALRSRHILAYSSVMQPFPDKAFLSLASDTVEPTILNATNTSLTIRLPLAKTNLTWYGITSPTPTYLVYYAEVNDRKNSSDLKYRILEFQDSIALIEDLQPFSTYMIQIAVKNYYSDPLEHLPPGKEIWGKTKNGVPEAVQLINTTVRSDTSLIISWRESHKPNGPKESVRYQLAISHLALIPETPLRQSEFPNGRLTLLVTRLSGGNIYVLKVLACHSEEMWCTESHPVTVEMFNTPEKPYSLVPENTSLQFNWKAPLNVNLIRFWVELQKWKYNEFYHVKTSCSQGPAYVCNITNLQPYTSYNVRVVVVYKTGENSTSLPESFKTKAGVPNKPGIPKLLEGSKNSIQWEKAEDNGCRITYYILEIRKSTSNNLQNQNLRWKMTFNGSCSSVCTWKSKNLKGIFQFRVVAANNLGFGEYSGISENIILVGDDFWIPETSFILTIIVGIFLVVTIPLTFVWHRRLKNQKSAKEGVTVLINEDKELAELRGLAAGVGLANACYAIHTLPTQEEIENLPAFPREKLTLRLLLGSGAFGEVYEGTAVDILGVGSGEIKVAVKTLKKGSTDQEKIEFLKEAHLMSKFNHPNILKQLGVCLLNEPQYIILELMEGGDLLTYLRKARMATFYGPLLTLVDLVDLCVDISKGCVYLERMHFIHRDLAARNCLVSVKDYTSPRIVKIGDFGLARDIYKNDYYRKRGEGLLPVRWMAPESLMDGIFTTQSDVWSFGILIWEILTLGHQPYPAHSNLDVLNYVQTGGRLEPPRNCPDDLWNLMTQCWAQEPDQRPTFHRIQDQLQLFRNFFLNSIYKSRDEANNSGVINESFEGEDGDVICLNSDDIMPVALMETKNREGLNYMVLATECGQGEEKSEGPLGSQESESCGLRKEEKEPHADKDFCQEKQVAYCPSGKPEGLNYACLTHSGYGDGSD

As a reminder, the inhibition is the change of the read-out against control, counted positive when it falls. Take `Cc1cc(-c2ccccn2)cc(C)c1/C=C/c1cncc(-c2nn[nH]n2)c1`: the inhibition in assay [1] amounted to 9.36%; in assay [2], 3.67%; in assay [3], 3.94%; in assay [4] it was 9.51%; in [5] it was 10.9%; in assay [6], 7.7%. The inhibition in assay [7] was 15.4%; in assay [8] it was -2.18%; in assay [9] it was 11.8%; in assay [10], -0.33%.

For the molecule `COc1cc(Nc2nccc(-c3cnn4ncccc34)n2)cc(OC)c1`, the inhibition is 33.6% in assay [1]; 4% in assay [2]; 22.3% in [3]; 57% in [4]; 87% in assay [5]; 17.1% in assay [6]. The inhibition in [7] is 63.9%; in [8], 0.34%; in assay [9] it was 6.85%; in [10], -0.4%.

For `CCS(=O)(=O)c1ccc(OC)c(Nc2nccc(N(C)c3ccc4c(C)n[nH]c4c3)n2)c1`, the inhibition in assay [1] came to 80.2%; in assay [2], 2.28%; in [3], 11.8%; in [4], 12.1%; in assay [5] it was 51.3%; in assay [6], 42.5%. In addition, the inhibition in assay [7] is 81.2%; in assay [8] it was 11.4%; in assay [9] it was 50.3%; in assay [10], -1.92%.

In the case of `CN1CCN(C(=O)c2ccc(NC(=O)Nc3ccc(N(C)c4ccnc(Nc5ccc(CS(C)(=O)=O)cc5)n4)cc3)cc2)CC1`, the inhibition was found to be 82.8% in assay [1]; 18.6% in assay [2]; 58.6% in [3]; 14.6% in assay [4]; 54.1% in [5]; 10.7% in assay [6]. For the same molecule, the inhibition in [7] is 42.2%; in [8] it was 0.11%; in assay [9], 5.6%; in assay [10], -0.89%.

In the case of `NS(=O)(=O)c1ccc(Nc2cc(-c3cccc(O)c3)n[nH]2)cc1`, the inhibition amounted to 26.2% in assay [1]; 5.75% in assay [2]; 0.78% in assay [3]; 6.66% in assay [4]; 12.1% in assay [5]; 3.91% in assay [6]. Besides, the inhibition was 11.9% in assay [7], -2.79% in assay [8], -7.29% in [9] and -3.9% in assay [10].

With `NC(=O)c1cccc(Nc2nccc(Nc3cccc(F)c3)n2)c1`, the inhibition is 37.9% in assay [1]; -6.8% in assay [2]; 5.75% in assay [3]; 18.8% in assay [4]; 60.8% in assay [5]; 16.7% in assay [6]. Besides, the inhibition was found to be 64.8% in [7], 1.56% in [8], 5.6% in assay [9] and 0.43% in assay [10].

In the case of `FC(F)(F)c1ccc(-c2nn3ncccc3c2-c2ccnc(Nc3ccc4c(c3)OCCO4)n2)cc1`, the inhibition in assay [1] was 43.9%; in assay [2], 11.8%; in [3] it was 0.63%; in [4] it was 7.87%; in [5], 9.43%; in assay [6], 0.84%. In addition, the inhibition was found to be 15.8% in [7], 8.49% in [8], 8.73% in assay [9] and 3.37% in [10].

In the case of `CCCN1CCCC(c2ccc(Nc3nc(Nc4cc(F)ccc4C(N)=O)c4cc[nH]c4n3)c(OC)c2)C1` (centres undefined), the inhibition in [1] is 23.6%; in assay [2], 0.58%; in assay [3], 13.1%; in assay [4] it was 63.8%; in assay [5], 81.2%; in assay [6] it was -0.17%. In addition, the inhibition in assay [7] came out at 14.6%; in [8] it was 1.99%; in assay [9], 22.1%.

Take `Cc1ccc2c(c1)/C(=N/Nc1ccc(S(N)(=O)=O)cc1)C(=O)N2`: the inhibition in assay [1] is 18.2%; in assay [2], -3.95%; in [3] it was -1.57%; in assay [4], 2.42%; in [5], 4.27%; in assay [6] it was 0.59%. For the same molecule, the inhibition in [7] is 6.44%; in assay [8] it was -1.38%; in [9], -2.68%; in assay [10], 2.17%.

For the molecule `CC(C)c1ccc2c(c1)NC(=O)/C2=N/Nc1ccc(S(N)(=O)=O)cc1`, the inhibition in assay [1] is 30.7%; in assay [2], 1.23%; in assay [3], -1.8%; in [4], 0.66%; in assay [5], 3.01%; in assay [6], 3.8%. Besides, the inhibition turned out to be 14% in [7], 0.59% in assay [8], 0.2% in [9] and 1.61% in [10].

Take `CS(=O)(=O)CCNCc1nc(-c2ccc3ncnc(Nc4ccc(OCc5cccc(C(F)(F)F)c5)cc4)c3c2)cs1`: the inhibition in assay [1] came to 5.88%; in [2], 4.48%; in assay [3], 2.59%; in assay [4] it was 4.03%; in assay [5], 4.18%; in [6], 6.29%. The inhibition in [7] is 7.64%; in assay [8] it was -0.76%; in [9] it was -3.56%; in [10], 0.35%.

Consider `CN(C)CCCn1c(-c2nonc2N)nc2cnccc21`, for which the inhibition in assay [1] was found to be 8.31%; in assay [2], 1.31%; in [3] it was 3.53%; in assay [4] it was 5.53%; in assay [5] it was 4.62%; in assay [6], 2.96%. Also, the inhibition in [7] is 6.8%; in assay [8], -0.98%; in assay [9] it was -4.16%; in assay [10] it was -4.3%.

For `NS(=O)(=O)c1cccc(Nc2cc(-c3ccc(F)cc3)n[nH]2)c1`, the inhibition in assay [1] was 23.6%; in assay [2], -6.54%; in assay [3] it was 8.51%; in assay [4] it was 4.34%; in [5] it was 4.36%; in assay [6], 3.21%. In addition, the inhibition in [7] was 10.4%; in assay [8] it was -0.24%; in assay [9], 2.26%; in [10], -3.53%.

For `COC(=O)Nc1nc2cc(Oc3ccc(NC(=O)Nc4cccc(Br)c4)cc3)ccc2[nH]1`, the inhibition in assay [1] worked out at 84.4%; in assay [2], 1.47%; in [3], 2.5%; in assay [4], 4.26%; in assay [5], 3.1%; in assay [6], 3.27%. For the same molecule, the inhibition in assay [7] is 6.9%; in [8], 2.26%; in [9] it was 3.49%; in [10], -1.46%.

Turning to `COc1cccc(-n2nc(C)c3c(N/N=C(\C)c4ccncc4)ncnc32)c1`, the inhibition is 5.78% in [1]; -3.77% in [2]; -0.1% in assay [3]; 2.71% in assay [4]; 4.49% in assay [5]; 2.45% in assay [6]. Further, the inhibition in assay [7] is 3.26%; in [8], 0.84%; in [9] it was 2.72%; in [10] it was 1.37%.

For the molecule `CS(=O)(=O)Nc1cccc(-c2ccc3c(NC(=O)C4CC4)n[nH]c3c2)c1`, the inhibition in [1] is -0.36%; in assay [2], -6.3%; in assay [3], -6.45%; in assay [4] it was 3.6%; in assay [5] it was 2.79%; in assay [6], 1.2%. The inhibition was 4.09% in assay [7], 1.35% in assay [8], -2.43% in assay [9] and -1.34% in assay [10].

For the molecule `ON=C1CCc2cc(-c3nc(C4CCNCC4)[nH]c3-c3ccncc3)ccc21`, the inhibition is 8.46% in assay [1]; -6.87% in [2]; 1.8% in assay [3]; 1.07% in assay [4]; 2.47% in assay [5]; 2.03% in assay [6]. Also, the inhibition is 0.66% in assay [7], 0% in [8], -2.67% in [9] and 2.82% in [10].

Consider `COc1cc2ncnc(Nc3ccc(C)c(O)c3)c2cc1OC`, for which the inhibition stood at 90.1% in assay [1]; 1.46% in [2]; 2.44% in assay [3]; 1.94% in [4]; 10.2% in assay [5]; 22.9% in assay [6]. Further, the inhibition was 70.5% in assay [7], 2.71% in assay [8], 18.7% in assay [9] and -4.37% in assay [10].

Take `Oc1cccc(-c2nc(-c3ccccc3)[nH]c2-c2ccncc2)c1`: the inhibition in [1] came to 71.2%; in assay [2] it was 1.43%; in [3], 5.25%; in assay [4] it was 4.41%; in assay [5] it was 9.95%; in [6], 18.7%. Further, the inhibition in assay [7] was 63.2%; in assay [8] it was 3.43%; in assay [9] it was 8.65%; in assay [10] it was -2.15%.
